Source: publication PMC11062922 (Nature Chemical Biology, 2023)
Like-named read-outs stand apart in the source and are kept apart here.

Assays:
Set-up in all cases: species or system human, MV4-11 + K-562 + COLO205 + SK-N-BE2 + OVCAR-8
[1] = test system: PRKACA; settings: read-out: apparent Kd, n = 1
[2] = test system: PRKACB; settings: read-out: apparent Kd, n = 1
[3] = test system: CSNK1D; settings: read-out: apparent Kd, n = 1
[4] = test system: MAPK10; settings: read-out: apparent Kd; compound concentrations: 100 nM and 1000 nM (sheet 'Samples'), CATDS: 5.7634861461912698E-2; n = 1
[5] = test system: MAPK9; settings: read-out: apparent Kd, compound concentrations: 100 nM and 1000 nM (sheet 'Samples'), n = 1
[6] = test system: AURKA; settings: read-out: apparent Kd, n = 1
[7] = test system: CAMKK2; settings: read-out: apparent Kd, n = 1
[8] = test system: EPHA4; settings: read-out: apparent Kd, n = 1
[9] = test system: EPHA5; settings: read-out: apparent Kd, n = 1
[10] = test system: MARK3; settings: read-out: apparent Kd; compound concentrations: 100 nM and 1000 nM (sheet 'Samples'), CATDS: 1.9647586530532599E-2; n = 1
[11] = test system: ATM; settings: read-out: apparent Kd, n = 1
[12] = test system: BCR; settings: read-out: apparent Kd, n = 1
[13] = test system: CHEK1; settings: read-out: apparent Kd, n = 1
[14] = test system: RPS6KA4; settings: read-out: apparent Kd, n = 1
[15] = test system: TNK1; settings: read-out: apparent Kd, n = 1
[16] = test system: PRKAG2; settings: read-out: apparent Kd; compound concentrations: 100 nM and 1000 nM (sheet 'Samples'), CATDS: 2.5465407694982199E-2; n = 1
[17] = test system: PIP4K2C; settings: read-out: apparent Kd; compound concentrations:100 nM and 1000 nM (sheet 'Samples'); n = 1
[18] = compound concentrations:100 nM and 1000 nM (sheet 'Samples')

Q: With CCn1c(-c2nonc2N)nc2c(C#CC(C)(C)O)nc(OC[C@@H](N)c3ccccc3)cc21 [GSK938890A] as the compound, how does the potency estimated from few doses ([1]; compound concentrations: 100 nM and 1000 nM (sheet 'Samples'), CATDS: 0.21319960399835) read?
A: 0.0226 µM

Q: And the potency estimated from few doses ([2]; compound concentrations: 100 nM and 1000 nM (sheet 'Samples'), CATDS: 0.177486762785802)?
A: 0.0308 µM

Q: With Cl.ON=C1CCc2cc(-c3nc(C4CCNCC4)[nH]c3-c3ccncc3)ccc21 [SB-614067-R] as the compound, how does the potency estimated from few doses [3, 18] read?
A: 0.436 µM

Q: How did the potency estimated from few doses ([3]; compound concentrations: 100 nM and 1000 nM (sheet 'Samples'), CATDS: 0.14597424406190301) turn out when COc1cccc2c(-c3ccncc3)c(-c3ccc(F)cc3)nn12 [GW468513X] was run?
A: 0.052 µM

Q: And the potency estimated from few doses [4]?
A: 0.346 µM

Q: And the potency estimated from few doses ([5]; CATDS: 6.8874136988771595E-2)?
A: 0.218 µM

Q: CN(c1ccc(NC(=O)N2CCN(CCCN3CCOCC3)CC2)cc1)c1ccnc(Nc2ccc(CS(C)(=O)=O)cc2)n1.Cl [GW830899A] was tested. Which potency estimated from few doses ([6]; compound concentrations: 100 nM and 1000 nM (sheet 'Samples'), CATDS: 2.4317426688995499E-2) did it give?
A: 0.955 µM

Q: And the potency estimated from few doses ([7]; compound concentrations: 100 nM and 1000 nM (sheet 'Samples'), CATDS: 1.7762622720353199E-2)?
A: 2.19 µM

Q: And the potency estimated from few doses ([8]; compound concentrations: 100 nM and 1000 nM (sheet 'Samples'), CATDS: 2.15154621578117E-2)?
A: 1.27 µM

Q: What about the potency estimated from few doses ([9]; compound concentrations: 100 nM and 1000 nM (sheet 'Samples'), CATDS: 2.2767251891404602E-2) of the same compound?
A: 1.11 µM

Q: What about the potency estimated from few doses [10] of the same compound?
A: 1.61 µM

Q: What about the potency estimated from few doses ([2]; compound concentrations: 100 nM and 1000 nM (sheet 'Samples'), CATDS: 1.9426092751651199E-2) of the same compound?
A: 1.66 µM

Q: How did the potency estimated from few doses ([3]; compound concentrations: 100 nM and 1000 nM (sheet 'Samples'), CATDS: 0.18196610661617901) turn out when Fc1ccc(-c2c(-c3ccncc3)[nH]c3cccnc23)cc1 [RO1153853-000] was run?
A: 0.0994 µM

Q: What about the potency estimated from few doses ([5]; CATDS: 7.2614011783570201E-2) of the same compound?
A: 0.541 µM

Q: For NCCNS(=O)(=O)c1ccc(-c2ccnc3[nH]ccc23)cc1 [GSK977617A], which potency estimated from few doses [11, 18] is on record?
A: 0.295 µM

Q: What about the potency estimated from few doses [12, 18] of the same compound?
A: 0.244 µM

Q: And the potency estimated from few doses [7, 18]?
A: 1.97 µM

Q: And the potency estimated from few doses [13, 18]?
A: 2.25 µM

Q: What about the potency estimated from few doses [8, 18] of the same compound?
A: 0.287 µM

Q: And the potency estimated from few doses [9, 18]?
A: 0.267 µM

Q: And the potency estimated from few doses [1, 18]?
A: 0.361 µM

Q: And the potency estimated from few doses [2, 18]?
A: 0.571 µM

Q: And the potency estimated from few doses [14, 18]?
A: 0.588 µM

Q: And the potency estimated from few doses [15, 18]?
A: 0.181 µM

Q: Which results are given for CCn1c(-c2nonc2N)nc2c(-c3ccccc3)ncc(OCCCN)c21.CCn1c(-c2nonc2N)nc2c(-c3ccccc3)ncc(OCCCN)c21.O=C(O)C(F)(F)F.O=C(O)C(F)(F)F [GSK260205A]?
A: potency estimated from few doses ([3]; compound concentrations: 100 nM and 1000 nM (sheet 'Samples'), CATDS: 4.20751700104477E-2): 0.469 µM; potency estimated from few doses ([1]; compound concentrations: 100 nM and 1000 nM (sheet 'Samples'), CATDS: 2.90938755589953E-2): 1.48 µM; potency estimated from few doses ([2]; compound concentrations: 100 nM and 1000 nM (sheet 'Samples'), CATDS: 3.9372517693277299E-2): 0.557 µM

Q: With Clc1cc(Cl)cc(Nc2ccnc(Nc3cc(Cl)cc(Cl)c3)n2)c1 [GSK175726A] as the compound, how does the potency estimated from few doses ([11]; compound concentrations: 100 nM and 1000 nM (sheet 'Samples'), CATDS: 2.7134606068091E-2) read?
A: 0.0775 µM

Q: And the potency estimated from few doses ([6]; compound concentrations: 100 nM and 1000 nM (sheet 'Samples'), CATDS: 1.16998692507499E-2)?
A: 0.47 µM

Q: And the potency estimated from few doses ([12]; compound concentrations: 100 nM and 1000 nM (sheet 'Samples'), CATDS: 1.5030836072921499E-2)?
A: 0.242 µM

Q: What about the potency estimated from few doses ([7]; compound concentrations: 100 nM and 1000 nM (sheet 'Samples'), CATDS: 8.7749844490250094E-3) of the same compound?
A: 1.42 µM

Q: And the potency estimated from few doses ([13]; compound concentrations: 100 nM and 1000 nM (sheet 'Samples'), CATDS: 9.2936135533363204E-3)?
A: 1.08 µM

Q: What about the potency estimated from few doses ([8]; compound concentrations: 100 nM and 1000 nM (sheet 'Samples'), CATDS: 2.4571343446097599E-2) of the same compound?
A: 0.0915 µM

Q: And the potency estimated from few doses ([9]; compound concentrations: 100 nM and 1000 nM (sheet 'Samples'), CATDS: 1.7966956970046102E-2)?
A: 0.164 µM

Q: What about the potency estimated from few doses [16] of the same compound?
A: 0.0861 µM

Q: What about the potency estimated from few doses ([14]; compound concentrations: 100 nM and 1000 nM (sheet 'Samples'), CATDS: 8.4689848583526291E-3) of the same compound?
A: 1.72 µM

Q: And the potency estimated from few doses ([15]; compound concentrations: 100 nM and 1000 nM (sheet 'Samples'), CATDS: 5.9656473094293803E-2)?
A: 0.0249 µM

Q: Which potency estimated from few doses [6, 18] does the source give for CN(C)CCNC(=O)Nc1ccc(N(C)c2ccnc(Nc3ccc(CS(C)(=O)=O)cc3)n2)cc1.Cl [GW830900A] here?
A: 0.893 µM

Q: What about the potency estimated from few doses [17] of the same compound?
A: 1.84 µM
